The inhibition is the change of the read-out against control, counted positive when it falls.

Structures are written as SMILES.

Sequence of Serine/threonine-protein kinase PAK 6 (Homo sapiens) (Q9NQU5 whole entry, looked up): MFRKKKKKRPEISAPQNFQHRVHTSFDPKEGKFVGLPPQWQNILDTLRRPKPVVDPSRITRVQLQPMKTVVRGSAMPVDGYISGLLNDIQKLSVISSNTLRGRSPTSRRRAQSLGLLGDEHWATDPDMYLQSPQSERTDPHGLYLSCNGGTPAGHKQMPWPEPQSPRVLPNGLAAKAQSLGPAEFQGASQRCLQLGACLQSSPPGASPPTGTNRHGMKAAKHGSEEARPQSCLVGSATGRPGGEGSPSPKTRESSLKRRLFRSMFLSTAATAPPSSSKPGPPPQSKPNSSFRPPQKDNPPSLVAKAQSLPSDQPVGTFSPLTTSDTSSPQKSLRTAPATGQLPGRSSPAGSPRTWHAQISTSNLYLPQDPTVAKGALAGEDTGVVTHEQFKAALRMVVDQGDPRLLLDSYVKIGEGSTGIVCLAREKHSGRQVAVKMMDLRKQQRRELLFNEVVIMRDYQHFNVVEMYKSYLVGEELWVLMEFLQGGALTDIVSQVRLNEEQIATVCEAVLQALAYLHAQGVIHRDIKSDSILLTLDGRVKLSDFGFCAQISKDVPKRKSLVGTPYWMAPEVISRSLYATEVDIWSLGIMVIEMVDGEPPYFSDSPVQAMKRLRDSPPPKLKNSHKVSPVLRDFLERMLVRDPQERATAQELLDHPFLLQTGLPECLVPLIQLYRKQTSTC

The first test addresses Serine/threonine-protein kinase PAK 6 (Homo sapiens) (UniProt Q9NQU5). Particulars: at 1 µM.
As to `CNC(=O)c1cncc(/C=C/c2c(C)cccc2C)c1`, the inhibition came to 2.54%.
Same read-out and setting: next, `NCc1ccc(-n2c(-c3nonc3N)nc3cnccc32)cc1`: -0.18%; `Fc1ccc(-c2ncn(C3CCNCC3)c2-c2ccnc(Oc3ccc4c(c3)OCO4)n2)cc1`: -5.42%.
Still for that read-out and setting: the value for `C#Cc1cccc(Nc2ncnc3ccc(OCCCCNCCS(C)(=O)=O)cc23)c1` was -2.58%; that for `NS(=O)(=O)c1ccc(N/N=C2\C(=O)Nc3ccc(-c4cnco4)cc32)cc1` was -6.6%; that for `O=C(NCC1CC1)c1ccc(-c2cccc(C(=O)NC3CC3)c2)cc1` was 8.38%.
The same measure, in the same setting: the value for `CCS(=O)(=O)c1ccc(OC)c(Nc2ncc(-c3ccccc3Cl)o2)c1` was 0.05%; that for `COc1ccc(-c2ccc3c(NC(=O)C4CC4)n[nH]c3n2)cc1` was -4.51%; that for `NC(=O)c1cc(-c2ccncc2)cc(-c2ccccc2)c1N` was -5.82%.
For `Fc1ccc(-c2c(-c3ccncc3)nc3n2CCS3)cc1`, the inhibition was -5.03%.
For `COc1ccc2cc(-c3c(-c4ccncc4)nc(-c4ccc(S(C)(=O)=O)cc4C)n3C)ccc2c1`, the inhibition is -3.99%.
On the same count and under the same terms, next, `Fc1ccc(-c2ncn(C3CCNCC3)c2-c2ccnc(Oc3ccc(Oc4ccccc4)cc3)n2)cc1`: -1.92%.
Still for that read-out and setting: the value for `COc1cc(Nc2ncc3c(C)nc(-c4cccc(C(F)(F)F)c4)n3n2)cc(OC)c1OC` was 11.2%.
Take `CN(c1ccc(NC(=O)Nc2c(Cl)cccc2Cl)cc1)c1ccnc(Nc2cccc(CS(C)(=O)=O)c2)n1`: the inhibition amounted to 0.99%.
With `COc1cc2ncn(-c3cc(OCc4cccs4)c(C(N)=O)s3)c2cc1OC`, the inhibition was found to be 11%.
`NC(=O)Cc1ccccc1Oc1nccc(-c2c(-c3ccc(F)cc3)ncn2C2CCNCC2)n1`: the inhibition was -1.76%.
As for `C/C(Nc1ccc(S(N)(=O)=O)cc1)=C1/C(=O)Nc2ccccc21`, the inhibition came to 0.59%.
Still for that read-out and setting: next, `Fc1ccc(-c2ncn(CCCN3CCOCC3)c2-c2ccncc2)cc1`: -7.59%.
For the compound `FC(F)(F)c1cccc(Nc2nccc(-c3cnn4nc(-c5ccccc5)ccc34)n2)c1`, the inhibition is -5.84%.

The test system of a further test is Tyrosine-protein kinase ABL1 (Homo sapiens), P00519 [E255K]. Particulars: at 0.1 µM.
Sequence of Tyrosine-protein kinase ABL1 (Homo sapiens), P00519 [E255K] (P00519 whole entry E255K): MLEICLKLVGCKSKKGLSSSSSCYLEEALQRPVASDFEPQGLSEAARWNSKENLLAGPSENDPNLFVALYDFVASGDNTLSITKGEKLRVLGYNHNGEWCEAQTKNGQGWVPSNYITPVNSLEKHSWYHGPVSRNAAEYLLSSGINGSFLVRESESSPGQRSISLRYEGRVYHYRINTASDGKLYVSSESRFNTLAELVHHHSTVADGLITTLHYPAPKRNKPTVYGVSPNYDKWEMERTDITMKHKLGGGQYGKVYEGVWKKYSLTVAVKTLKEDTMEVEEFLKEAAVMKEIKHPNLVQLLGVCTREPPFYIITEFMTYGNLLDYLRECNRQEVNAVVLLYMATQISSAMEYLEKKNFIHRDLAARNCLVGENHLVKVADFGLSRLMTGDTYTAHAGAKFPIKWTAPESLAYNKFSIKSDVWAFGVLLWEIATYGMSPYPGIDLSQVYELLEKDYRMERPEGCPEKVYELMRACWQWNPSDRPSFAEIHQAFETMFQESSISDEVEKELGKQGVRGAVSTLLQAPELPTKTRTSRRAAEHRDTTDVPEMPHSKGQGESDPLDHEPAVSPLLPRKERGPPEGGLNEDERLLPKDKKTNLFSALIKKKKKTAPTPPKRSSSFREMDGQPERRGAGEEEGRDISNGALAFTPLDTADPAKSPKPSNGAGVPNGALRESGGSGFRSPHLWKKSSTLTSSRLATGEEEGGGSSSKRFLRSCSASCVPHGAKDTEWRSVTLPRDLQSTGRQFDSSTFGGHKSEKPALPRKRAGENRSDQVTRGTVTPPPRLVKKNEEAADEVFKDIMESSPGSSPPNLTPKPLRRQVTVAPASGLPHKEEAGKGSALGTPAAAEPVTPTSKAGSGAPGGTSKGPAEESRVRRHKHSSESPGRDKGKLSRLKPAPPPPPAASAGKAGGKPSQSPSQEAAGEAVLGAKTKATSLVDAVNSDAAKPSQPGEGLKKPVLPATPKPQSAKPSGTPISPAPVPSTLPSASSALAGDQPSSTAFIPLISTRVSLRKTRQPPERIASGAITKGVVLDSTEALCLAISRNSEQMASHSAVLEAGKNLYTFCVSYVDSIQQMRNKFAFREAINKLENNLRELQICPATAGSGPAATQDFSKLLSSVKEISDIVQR
For the compound `O=C(Nc1ccc(Oc2ccc3[nH]c(NC(=O)c4ccccc4)nc3c2)cc1)Nc1cc(C(F)(F)F)ccc1F`, the inhibition was determined as 3.28%.
With `CCS(=O)(=O)c1ccc(OC)c(Nc2ncc(-c3cccc(-c4ccccc4F)c3)o2)c1`, the inhibition was 40.6%.
`C[C@@H](Oc1cc(-n2cnc3ccc(OCC4CCN(C)CC4)cc32)sc1C(N)=O)c1ccccc1Cl`: the inhibition is 0.13%.
In the case of `Clc1ccc(CNc2nccc(-c3cnn4ncccc34)n2)cc1`, the inhibition was found to be 4.07%.
Regarding `COc1ccc(C2=C(N3CCc4ccccc43)C(=O)NC2=O)cc1`, the inhibition worked out at 3.46%.
The same measure, in the same setting: the value for `CCN(CC)Cc1ccc(Nc2nccc(-c3cnn4ncccc34)n2)cc1` was 2.66%.
Still for that read-out and setting: the value for `COc1cc2ncn(-c3cc(OCc4ccccc4C(F)(F)F)c(C(C)=O)s3)c2cc1OC` was 1.66%.
Same read-out and setting: next, `Fc1ccc(-c2nc3n(c2-c2ccncc2)CCS3)cc1`: 1.52%.
Turning to `COc1cccc(/C=N/Nc2ncnc3c2cnn3-c2cccc(OC)c2)c1`, the inhibition amounted to 7.5%.
As for `CS(=O)(=O)CCNCc1ccc(-c2ccc3ncnc(Nc4ccc(OCc5ccccc5)c(Br)c4)c3c2)o1`, the inhibition is 1.35%.
`COc1cc(N2CCN(C(C)C)CC2)ccc1Nc1nc(Nc2ccc(F)cc2C(=O)NC[C@@H](O)CO)c2cc[nH]c2n1`: the inhibition stood at 1.32%.
With `CN(C)c1ccc2c(c1)/C(=C/Nc1ccc(S(N)(=O)=O)cc1)C(=O)N2`, the inhibition is 2.53%.
On the same count and under the same terms, the value for `CN(C)CCCNc1nccc(-c2c(-c3ccc(F)cc3)nn3cc(C(F)(F)F)ccc23)n1` was 1.96%; that for `Nc1nccc(-c2c(-c3ccc(F)cc3)ncn2C2CCC(O)CC2)n1` (stereo not drawn) was 2.5%; that for `COc1cc2ncn(-c3cc(OCCc4ccccc4)c(C(N)=O)s3)c2cc1OC` was -1.76%.
Same read-out and setting: next, `CNC(=O)c1cncc(/C=C/c2c(C)cccc2C)c1`: 8.21%; `NCc1ccc(-n2c(-c3nonc3N)nc3cnccc32)cc1`: 3.58%.
Same read-out and setting: the value for `Fc1ccc(-c2ncn(C3CCNCC3)c2-c2ccnc(Oc3ccc4c(c3)OCO4)n2)cc1` was 2.98%; that for `C#Cc1cccc(Nc2ncnc3ccc(OCCCCNCCS(C)(=O)=O)cc23)c1` was 4.64%; that for `NS(=O)(=O)c1ccc(N/N=C2\C(=O)Nc3ccc(-c4cnco4)cc32)cc1` was 1.82%.
Take `O=C(NCC1CC1)c1ccc(-c2cccc(C(=O)NC3CC3)c2)cc1`: the inhibition was 2.4%.
Turning to `CCS(=O)(=O)c1ccc(OC)c(Nc2ncc(-c3ccccc3Cl)o2)c1`, the inhibition is 2.3%.
Still for that read-out and setting: next, `COc1ccc(-c2ccc3c(NC(=O)C4CC4)n[nH]c3n2)cc1`: 0.71%; `NC(=O)c1cc(-c2ccncc2)cc(-c2ccccc2)c1N`: 4.33%.
Still for that read-out and setting: the value for `Fc1ccc(-c2c(-c3ccncc3)nc3n2CCS3)cc1` was 1.44%.
For the compound `COc1ccc2cc(-c3c(-c4ccncc4)nc(-c4ccc(S(C)(=O)=O)cc4C)n3C)ccc2c1`, the inhibition is 2.69%.
On to `Fc1ccc(-c2ncn(C3CCNCC3)c2-c2ccnc(Oc3ccc(Oc4ccccc4)cc3)n2)cc1`, for which the inhibition was determined as 1.84%.
In the case of `COc1cc(Nc2ncc3c(C)nc(-c4cccc(C(F)(F)F)c4)n3n2)cc(OC)c1OC`, the inhibition stood at 2.21%.
As for `CN(c1ccc(NC(=O)Nc2c(Cl)cccc2Cl)cc1)c1ccnc(Nc2cccc(CS(C)(=O)=O)c2)n1`, the inhibition was found to be 8.03%.
Still for that read-out and setting: the value for `COc1cc2ncn(-c3cc(OCc4cccs4)c(C(N)=O)s3)c2cc1OC` was 2.64%; that for `NC(=O)Cc1ccccc1Oc1nccc(-c2c(-c3ccc(F)cc3)ncn2C2CCNCC2)n1` was 0.8%; that for `C/C(Nc1ccc(S(N)(=O)=O)cc1)=C1/C(=O)Nc2ccccc21` was -1.03%.
As for `Fc1ccc(-c2ncn(CCCN3CCOCC3)c2-c2ccncc2)cc1`, the inhibition was 0.23%.
As for `FC(F)(F)c1cccc(Nc2nccc(-c3cnn4nc(-c5ccccc5)ccc34)n2)c1`, the inhibition worked out at 0.92%.
